Measured values reported in PubChem BioAssay AID504652 (National Center for Advancing Translational Sciences (NCATS), 2011).
Values joined by “and” are separate entries in the source; they are usually repeats but may differ in a detail not shown here. Equal values may be shown once. Hit rate of the full screen: of about 360,000 compounds, about 11,000 (3.1%) were called active. No stated cut-off is given here; in the data, active means activity change below about -30%; inactive means the rest. Only a selection was taken, and actives are over-represented in it overall.

These molecules were tested against D(1A) dopamine receptor (Homo sapiens) (UniProt P21728) (assay: Antagonist of Human D 1 Dopamine Receptor: qHTS). Conditions: HEK293 TREx D1 cells, calcium flux, dopamine EC80; at 10 µM; hits give low values.
Sequence of D(1A) dopamine receptor (Homo sapiens) (P21728 whole entry, looked up): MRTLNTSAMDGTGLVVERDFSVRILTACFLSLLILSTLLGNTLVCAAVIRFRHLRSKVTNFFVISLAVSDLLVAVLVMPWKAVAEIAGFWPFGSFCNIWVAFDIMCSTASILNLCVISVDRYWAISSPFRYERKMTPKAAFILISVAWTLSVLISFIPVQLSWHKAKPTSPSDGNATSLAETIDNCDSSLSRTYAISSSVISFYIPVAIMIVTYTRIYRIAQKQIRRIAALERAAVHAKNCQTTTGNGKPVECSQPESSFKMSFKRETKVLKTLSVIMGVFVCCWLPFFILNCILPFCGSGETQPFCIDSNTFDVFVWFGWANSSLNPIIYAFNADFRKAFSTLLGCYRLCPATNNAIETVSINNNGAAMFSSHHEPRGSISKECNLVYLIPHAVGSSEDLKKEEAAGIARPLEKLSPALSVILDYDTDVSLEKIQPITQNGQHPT
Procedure, shortened: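 Antagonism measured as reduced calcium response to an EC80 dopamine addition following 180 s compound pre-read; cells were inducible HEK293 Trex D1 plated overnight at 30 C, read kinetically at 1 cycle/sec.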
On the % scale 0 is the no-effect control and ±100 the full control effect.

Row | SMILES | activity change, negative = inhibition
1 | C=CCSc1nsc(NC(=O)Nc2cccc(C(C)=O)c2)n1 | -31.6% (active)
2 | CN(C)c1ccc(C(CNS(=O)(=O)c2cc(F)ccc2F)N2CCOCC2)cc1 (stereo unspecified) | -3.66% (inactive)
3 | Cc1nc2c(c(C)nn2-c2ccccc2)c(C)c1CCC(=O)NCCc1ccc(Cl)cc1 | -0.289% (inactive)
4 | Cc1cccc(C(CC(=O)NCC2(c3ccccc3)CCCC2)c2ccccc2)c1O (stereo unspecified) | -31% (active)
5 | CCCOc1cccc(C(=O)Nc2cccc(NC(=O)c3ccc(C(C)(C)C)cc3)c2)c1 | -1.05% (inactive)
6 | O=C(NCCCN1CCCC1=O)c1ccc(S(=O)(=O)Nc2ccccc2)cc1 | 4.25% (inactive)
7 | CC(=O)Nc1ccc(NC(=S)NC(=O)c2ccc([N+](=O)[O-])c(C)c2)cc1 | -2.38% (inactive)
8 | Cc1cccc(C(=O)Nc2ccc(S(=O)(=O)N3CCCCC3c3cccnc3)cc2)c1 (stereo unspecified) | -26.5% (inactive)
9 | Cc1ccc(C(=O)OCC(=O)N2CC(C)CC(C)C2)cc1S(=O)(=O)N1CCCCC1 (stereo unspecified) | -14.5% (inactive)
10 | CC1=C(C(=O)N2CCN(c3cccc(C(F)(F)F)c3)CC2)C2(CCCCC2)OC1=O | -3.32% (inactive)
11 | Cc1cc(=O)c2cc(C(=O)Nc3cccc(C)c3C)ccc2[nH]1 | -7.41% (inactive)
12 | COc1ccccc1Nc1cc(C(=O)NCCCN(C)C2CCCCC2)c2ccccc2n1 | -69.1% (active)
13 | O=C(NCCNc1ccc([N+](=O)[O-])cc1)c1cccc2c(Br)cccc12 | -63.4% (active)
14 | CCCn1c2ccccc2c2cnn(CC(=O)N3CCCC(C(=O)OCC)C3)c(=O)c21 (stereo unspecified) | 13.4% (inactive)
15 | COc1ccc(NC(=O)C(c2ccccc2)N2Cc3ccccc3C2=O)cc1 (stereo unspecified) | -6.94% (inactive)
16 | CCOc1ccc(C2CC(=O)c3c([nH]c(C(=O)OCc4ccccc4)c3C)C2)cc1 (stereo unspecified) | -22.3% (inactive)
17 | CCOc1ccc(CCNC(=O)c2c(C)oc3ncn(C)c(=O)c23)cc1 | 3.92% (inactive)
18 | O=C(NCc1ccc(Cl)cc1)c1cc(=O)nc2sc(-c3ccccc3)nn12 | 0.956% (inactive)
19 | COc1ccc(C(=O)Nc2onc3c2CCCC3)cc1 | -17.5% (inactive)
20 | CCN(CC)CCNC(=O)CN1N=C(c2ccc(OC)cc2)CCC1=O | 7.52% (inactive)
21 | Cc1cc2ccccc2n1CCNC(=O)c1ccc(F)cc1 | -21.6% (inactive)
22 | Cc1ccc(CSc2nc3cccnc3n2Cc2ccc(C(=O)NC3CC3)cc2)cc1 | -0.852% (inactive)

Row | SMILES | activity change, negative = inhibition
23 | Oc1ccc(Cl)cc1C1C=C(c2ccc3c(c2)OCO3)NC(c2ccc(F)c(Br)c2)N1 (stereo unspecified) | -22.1% (inactive)
24 | C/C(N)=C(/C#N)C(=O)COC(=O)C1=NN(c2ccccc2)C(=O)CC1 | -6.72% (inactive)
25 | CCCCc1ccc(S(N)(=O)=O)cc1 | -32.1% (active)
26 | CC(C)c1ccc(NC(=O)c2ccc(Cn3nc(N4CCN(c5ccccc5)CC4)ccc3=O)o2)cc1 | -6.07% (inactive)
27 | COc1ccc(C(=O)c2oc3ccccc3c2NC(=O)COc2cccc(C)c2)cc1 | -10.1% (inactive)
28 | O=S(=O)(c1ccccc1)N(Cc1cccc(F)c1)c1ccccc1 | -30.7% (active)
29 | Cc1ccc(C)c(Cn2c(=O)n(CCC(=O)NCc3ccc4c(c3)OCO4)c(=O)c3sccc32)c1 | -5.56% (inactive)
30 | O=C(CO/N=C/c1ccc(OC(F)F)cc1)NCc1ccc(F)cc1 | -6.98% (inactive)
31 | COc1ccccc1N1CCN(C2C(=O)c3ccccc3N2C(C)=O)CC1 (stereo unspecified) | -1.14% (inactive)
32 | CC(C)c1ccc(N2CCN(C(=O)c3ccccc3NC(=O)/C=C(\C(=O)O)c3ccccc3)CC2)cc1 | -3.41% (inactive)
33 | Cc1ccccc1OCc1ccc(-c2nc(C#N)c(N3CCCCC3)o2)o1 | 2.09% (inactive)
34 | Cc1ccc(NC(=O)CNCc2ccccn2)cc1S(=O)(=O)N(C)C | -15% (inactive)
35 | CCc1ccc2nc(N(CCCN(C)C)C(=O)c3ccc4c(c3)OCCO4)sc2c1 | -34.9% (active)
36 | O=C(Cn1ncc2c3ccccc3n(Cc3ccccc3)c2c1=O)NC1CCCCCC1 | -8.69% (inactive)
37 | CCCCN(CCCNC(=O)c1cc(Nc2ccccc2OC)nc2ccccc12)c1ccccc1 | -1.02% (inactive)
38 | COc1cccc(CNS(=O)(=O)c2ccc3c(c2)N(C(C)=O)CCS3)c1 | 3.44% (inactive)
39 | COc1ccccc1CNS(=O)(=O)c1ccc2c(c1)NC(=O)CS2 | 7.86% (inactive)
40 | O=C(CSc1nccn1Cc1ccc(Cl)cc1)NCc1ccccc1 | -34.5% (active)
41 | COc1ccc(C2(Nc3cccc(F)c3)C(=O)c3ccccc3C2=O)cc1 | -16% (inactive)
42 | COc1cccc(NC(=O)CN2C(=O)c3ccccc3Sc3ncccc32)c1 | 5.53% (inactive)
43 | COc1ccc(CN2CCCC(C(=O)c3ccc(Cl)cc3)C2)cc1Cn1cncn1 (stereo unspecified) | -13.5% (inactive)
44 | C/C=C/C(=O)OCc1csc(CC(=O)Nc2ccccc2C)n1 | -6.19% (inactive)

Row | SMILES | activity change, negative = inhibition
45 | COc1ccc(-c2cnc(SCCNC(=O)c3ccc4c(c3)OCO4)[nH]2)cc1 | 1.65% (inactive)
46 | COc1ccc(N2CCN(C(=O)CCSCc3ccccc3F)CC2)cc1 | -20.6% (inactive)
47 | Cc1ccc(-c2nnc(Nc3ccc(OCC(N)=O)cc3)c3ccccc23)cc1S(=O)(=O)NCC1CCCO1 (stereo unspecified) | -11.9% (inactive)
48 | Cc1ccc(CC2C(=O)N(c3ccc(F)cc3)C(=O)C2C)cc1 (stereo unspecified) | -14.1% (inactive)
49 | Brc1cccc(-c2nnn3c2nc(NC2CCCCC2)c2ccccc23)c1 | 11.9% (inactive)
50 | CCCc1cc(C(=O)Nc2ccc(Cl)cn2)cs1 | 11% (inactive)
51 | O=C(OCC(=O)N1CCN(C(=O)c2ccco2)CC1)c1ccc(Cl)c(Cl)c1 | -10.9% (inactive)
52 | O=C(CC(c1cccs1)N1Cc2ccccc2C1=O)Nc1ccc(F)cc1F (stereo unspecified) | 4.94% (inactive)
53 | Cc1ccc(C)c2sc(NC(=O)c3ccc(S(=O)(=O)N4CCCC4)cc3)nc12 | 5.67% (inactive)
54 | CC(=O)Nc1ccc(NC(=O)CSc2nnc3c4cc(Br)ccc4n(C)c3n2)cc1 | -2.66% (inactive)
55 | O=C(CSc1n[nH]c(-c2cccnc2)n1)Nc1ccnc2ccccc12 | -30.8% (active)
56 | CCc1nn(CC(=O)Nc2cc(C)cc(C)c2)c(=O)c2cc3sccc3n12 | 3.41% (inactive)
57 | CN(C)CCCn1c(SCCN2C(=O)c3ccccc3C2=O)nc2ccccc2c1=O | -51.8% (active)
58 | O=C(Nc1ccc(F)cc1F)c1cnn(-c2ccc(F)cc2)c1-n1cccc1 | 1.78% (inactive)
59 | NC(=O)C[C@@H]1NC(=O)CNC(=O)c2cc([N+](=O)[O-])cc(I)c2NCCC(C(N)=O)NC1=O (stereo partly specified) | -30.2% (active)
60 | CCn1cc(C(=O)N2CCN(c3cc(Cl)ccc3C)CC2)c(=O)c2cc(S(=O)(=O)N3CCCC3)ccc21 | -6.15% (inactive)
61 | O=Cc1c(Nc2ccccc2Cl)nc2ccccn2c1=O | 9.2% (inactive)
62 | Cc1cccc(N2CCN(c3ccc(C(N)=O)cc3[N+](=O)[O-])CC2)c1C | 9.32% (inactive)
63 | CCOc1ccc(CN(C)C(=O)c2ccc(=O)[nH]c2)cc1 | 10.3% (inactive)
64 | CCn1cc(C(=O)NCc2ccc3c(c2)OCO3)c2cc(OC)c(OC)cc2c1=O | -40.7% (active)
65 | CC(=O)NCCn1c(SCC(=O)Nc2ccc(C)cc2)nc2ccccc2c1=O | 1.17% (inactive) and -18.8% (inactive)
66 | CCc1ccc(NC(=O)CSc2nc3c([nH]c4ccccc43)c(=O)n2-c2cccc(OC)c2)cc1 | -24.8% (inactive)

Row | SMILES | activity change, negative = inhibition
67 | CCOc1ccc(CCNC(=O)c2cc3c(=O)n(C)c4ccccc4c3n2C)cc1 | -46.8% (active)
68 | Cc1ccc(NC(=O)CN2C(=O)C(c3ccc(F)cc3)=NC23CCCCCC3)c(C)c1 | 2.24% (inactive)
69 | O=S(=O)(c1ccc(C2CCCCC2)cc1)N1CCN(c2ccc(Cl)c(Cl)c2)CC1 | 14.7% (inactive)
70 | CCOc1ccc(NC(=O)C(=O)NCCc2csc3nc(-c4ccccc4F)nn23)cc1 | -3.3% (inactive)
71 | O=C(O)c1ccc(Cn2c(SCc3ccc(F)cc3)nc3ccncc32)cc1 | 11.2% (inactive)
72 | O=C1N(Cc2ccccc2)c2ccc(Cl)cc2C1(O)c1c[nH]c2ccccc12 (stereo unspecified) | -8.31% (inactive)
73 | CCOc1ccc(-n2c(C)nc3c(cnn3-c3ccc(C)cc3)c2=O)cc1 | 10.9% (inactive)
74 | C#CCOCCOCCOCCNc1nc(N2CCN(C(=O)[C@H](Cc3ccc(O)cc3)n3cc(C(N)CC(C)C)nn3)CC2)nc(N2CCN(C(=O)[C@H](CCC(=O)O)n3cc(C(N)[C@H](C)CC)nn3)CC2)n1 (stereo partly specified) | -5.53% (inactive)
75 | CCCn1nc(Oc2nc(NC(C)C)nc(N(C)C)n2)ccc1=O | -79.5% (active)
76 | O=C(c1ccc(Oc2ccc(Cl)cc2)c([N+](=O)[O-])c1)N1CCCC1 | -38.6% (active)
77 | CCc1ccccc1NC(=O)Cn1c(=O)n(CC2CCC(C(=O)NCCc3ccccc3)CC2)c(=O)c2ccccc21 (stereo unspecified) | 9.85% (inactive)
78 | Cc1ccc(NC(=O)c2ccc(S(=O)(=O)NCC3CCCO3)cc2)cc1C (stereo unspecified) | -12% (inactive)
79 | COc1ccc(NC(=O)CCNS(=O)(=O)c2ccc3c(c2)CCCC(=O)N3)cc1Cl | 1.62% (inactive)
80 | Cc1ccc(-n2nc(C)c3c(C)cc(=O)n(CC(=O)Nc4ccc(C(C)C)cc4)c32)cc1 | 14.4% (inactive)
81 | CCOC(=O)c1cc(-c2ccc(OC)c(S(=O)(=O)Nc3ccc(OC)cc3OC)c2)on1 | -13.6% (inactive)
82 | O=C(C1CC1)N1CCc2cc(Br)cc(S(=O)(=O)N3CCN(c4ccccc4F)CC3)c21 | -2.36% (inactive)
83 | Cc1nc(SCc2ccc(F)cc2)c([N+](=O)[O-])[nH]1 | 8.5% (inactive)
84 | CCc1ccc(NC(=O)CC2C(=O)NCCN2C(=S)Nc2ccccc2)cc1 (stereo unspecified) | -31.7% (active)
85 | O=C(O)c1ccc(Nc2nc(-c3ccccc3)c3cc(Br)ccc3n2)cc1 | -12.9% (inactive)
86 | O=C(c1cnn(-c2ccc(F)cc2)c1-n1cccc1)N1CCN(c2ccc(F)cc2)CC1 | 1.87% (inactive)
